Test results as given in PubChem BioAssay (EPA / NIEHS).
Activity calls are given as the source filed them. The calls were made as follows: active = hit-call score of the fitted dose curve at least 0.9, where 1 is the maximum; inactive = score below 0.9.

Assay: CCTE_Shafer_MEA_dev_per_network_spike_spike_number_mean: CCTE's Neural Network Formation Assay for Mean Number of Spikes in a Network Spike, Shafer Lab (AID 2284053)
Procedure: CCTE_Shafer_MEA_dev assay is conducted using Axion Biosystems 48 well microelectrode array (MEA) plates and Maestro recording system. Each well of the MEA plate contains a grid of 16 microelectrodes embedded in the culture surface. Electrically active cells, such as neurons, can be cultured over the electrodes, and electrical activity in these cells can be recorded extracellularly. The spontaneous firing of neurons is captured from each electrode on a microsecond timescale providing both temporally and spatially precise data. […] The CCTE_Shafer_MEA_dev assay uses primary cultures of rat cortical neurons. Recordings are made on days post-plating 5, 7, 9 and 12. As these cultures mature over time, neural networks develop functional activity and form cohesive networks in which electrical activity can be highly coordinated. CCTE_Shafer_MEA_dev_per_network_spike_spike_number_mean is 1 of 19 assay components of the CCTE_Shafer_MEA_dev assay. It measures the average number of spikes (action potential firings) in a network spike (temporally-clustered group of spikes across multiple electrodes) as the number of spikes that occur within a 0.05 s time window at the peak of a network spike divided by the total number of network spikes during a recording in a microelectrode array (MEA) using Axion Biosystems Maestro 768 channel amplifier with the AxIS adaptive spike detector. To collapse across multiple recordings made on days post-plating 5, 7, 9 and 12, the trapezoidal area-under-the-curve of the component is calculated.Data from the assay component CCTE_Shafer_MEA_dev_per_network_spike_spike_number_mean was analyzed into 1 assay endpoint. This assay endpoint, CCTE_Shafer_MEA_dev_per_network_spike_spike_number_mean, was analyzed in the negative analysis fitting direction relative to DMSO as the negative control and baseline of activity. Using a type of functional reporter, gain or loss-of-signal activity can be used to understand electrical activity.
On the day prior to culture, each well was coated thoroughly with 150 uL of 0.05% polyethyleneimine (PEI, Sigma Cat P3143) in 50 mM HEPES (Sigma Cat H7523) at a pH of 8. The plate was incubated at 37C for one hour. PEI was rinsed out with 500 uL of sterile water three times. Plates were stored at 4C until the day of culture. This culture was plated at a seeding density of 1.5 x 10^5 cells/well on a 48-well MEA plate, prepared as described above. Cells were administered via a 25 uL media/laminin ([…]; Sigma Cat L2020-1MG) drop directly onto the microelectrode array, as adding the cells with the laminin results in better attachment than pre-coating with laminin. After 2 hours, an additional 475 uL of cortical media was added and the cells returned to the incubator. Exposure starts at day 0 of plating and is continued over twelve days of network development until the experiment is terminated. Cells are fed with fresh medium on DIV 5 and 9, following the recordings on those days. The entire volume of media in the well is exchanged and any vehicle or compound treatment is renewed. Complete details are found in OP-NHEERL/ISTD/SBB/TJS/2015-03-r0 (available on request, email shafer.tim@epa.gov). Measurement of the electrical activity is non-invasive, and recordings can be made from the same plate over multiple different days of the culture. In cortical neurons, this allows for the measurement of extracellular action potentials over the period during which networks form in the MEA plate.
For CC(C)[C@@H](Nc1ccc(C(F)(F)F)cc1Cl)C(=O)OC(C#N)c1cccc(Oc2ccccc2)c1 (stereo not given in full), the outcome was “inactive”. With CCOCn1c(-c2ccc(Cl)cc2)c(C#N)c(Br)c1C(F)(F)F the AC50 was 6.48 µM (active). In the case of OC(Cc1ccccc1Cl)(Cn1[nH]cnc1=S)C1(Cl)CC1 (stereo not given), the AC50 is reported as 23.6 µM (active). With CC(=O)C(F)(F)C(F)(F)F the outcome was “inactive”. In the case of NC(=O)c1ccc(N)nc1, the AC50 is reported as 4.19 µM (active). In the case of O=S(=O)(F)C(F)(F)C(F)(F)C(F)(F)C(F)(F)F, the outcome is reported as “inactive”. For C=CC(F)(C(F)(F)F)C(F)(F)C(F)(F)F (stereo not given), the outcome was “inactive”. For C=CCOC(F)(C(F)(F)F)C(F)(F)F, the outcome was “inactive”. For CNC(=O)CSP(=O)(OC)OC, the outcome was “inactive”. In the case of CC1(C)[C@H](C(=O)O[C@H](C#N)c2cccc(Oc3ccccc3)c2)[C@@H]1/C=C(\Cl)C(F)(F)F, the AC50 is reported as 12.9 µM (active). For CC(F)(F)CC(F)(F)F, the outcome was “inactive”. For FC(F)OCC(F)(F)C(F)(F)F, the outcome was “inactive”. In the case of CS(=O)(=O)c1ccc(C(=O)C2C(=O)CCCC2=O)c(Cl)c1COCC(F)(F)F, the outcome is reported as “inactive”. With Cc1ccccc1OP(=O)(Oc1ccccc1C)Oc1ccccc1C the AC50 was 20.3 µM (active). For Cc1cc(C(F)(C(F)(F)F)C(F)(F)F)ccc1NC(=O)c1cccc(I)c1C(=O)NC(C)(C)CS(C)(=O)=O, the AC50 was 17.4 µM (active).
